Records with an inconclusive call do not appear. Values without a mark were called inactive. Activity calls are given as the source filed them. Calls follow the shape of the dose curve; as a rule, active = well fitted inhibition curve with a large enough effect; inconclusive = small, poorly fitted or top-dose-only effect; inactive = no such curve, though single readings can be large or run the other way.
Assay: BET inhibitor-based combinations targeting novel dependencies in MECOM-rearranged (r) AML: OCI-AML3 cell line (AID 2202232); also: nearly all actives have a fitted effect of over 35% in size
Conditions: CellTiter-Glo luminescence, 48 h; Potency: OCI-AML3 viability; series mostly up to 46 µM
From the text: Ecotropic viral insertion site 1 (EVI1) is located on chromosome 3q26.2 as part of the MECOM (MDS and EVI1 complex) locus. Under normal hematopoiesis, EVI1 is a regulator of hematopoietic stem cell maintenance and self-renewal and EVI1 levels decrease as the cells differentiate. In approximately 5-10% of de novo acute myeloid leukemia (AML) EVI1 is aberrantly expressed, including Chromosomal inv(3)(q21;q26.2) or t(3;3)(q21;q26.2) alterations (MECOM-r) that account for about 50% of AML with EVI1 overexpression 31. AMLs with high levels of EVI1 have a poor prognosis and an overall survival time averaging between 10-14 months. EVI1 overexpression confers resistance in leukemia cells, highlighting the need to develop new targeted therapies for EVI1 overexpressing AMLs.
Here, we performed an unbiased chemical drug screening by evaluating the single agent activity of a collection of 2,480 oncology-focused, approved and investigational drugs (NCATS Mechanism Interrogation Plates, MIPE v5.0) against a panel of seven AML cell lines. These included four MECOM-r cell-lines (AML-191, AML-194, UCSD-AML1 and HNT-34) and three non-MECOM-r AMLs (MV4-11, OCI-AML3 and SET-2). Exploiting the mechanistic redundancy built in the library, we identified target-level sensitivities in MECOM-r AML cells and relative activity as compared to other AML subtypes.
A collection of 2480 mechanistically annotated dugs (MIPE v5.0) was used to screen four 3q26.2 rearranged AML cell lines and three non-3q26.2 rearranged AML cell lines. This library purposely exploits redundancy by including multiple inhibitors of key onco-targets, while simultaneously encompassing mechanistic diversity, targeting more than 800 distinct mechanisms of action. Briefly, cells were seeded in 5 uL of growth media using a Multidrop Combi dispenser into 1536 well white polystyrene tissue culture treated plates (Corning) at a density of 500cells/well. For each cell-line, for each of the 2480 drugs in MIPE v5.0 library, an 11-point dose curve was generated via a 1536 pin-tool. Plates were incubated for 48 hr at standard incubator conditions, covered by a stainless steel gasketed lid to prevent evaporation. Cell viability was determined by luminescence based, Cell Titer Glo assay (Promega). In detail, 3 uL of Cell Titer Glo were added to each well and plates were incubated at room temperature for 15 min with a stainless-steel lid in place. Luminescence readings were taken using a Viewlux (PerkinElmer) with a 2 s exposure time per plate. Compound dose-response curves were normalized to DMSO and empty well controls on each plate. Quantitative drug activity data from dose-response curves was determined utilizing area Under the Curve (AUC) and Z-transformed AUC (Z-AUC, a mean-centering transformation applied to each individual cell-line screened).
Potency is read from the fitted curve at half-maximal effect.

SMILES | Potency | viability (% of control)
Cc1c(F)ccc(C(=O)Nc2cc([N+](=O)[O-])ccc2N2CCN(C)CC2)c1Cl | inactive | 
OC1CCC([C@H](O)C[C@H]2c3c(F)cccc3-c3cncn32)CC1 (stereo not given in full) | inactive | 
Nc1ncccc1-c1nc2ccc(-c3ccccc3)nc2n1-c1ccc(C2(N)CCC2)cc1 | 18.6 µM (active) | 
COc1ncc(Nc2ncc([C@H](C)N3CCN(S(C)(=O)=O)CC3)cc2-c2nc(C)nc(N)n2)cc1F | 0.0468 µM (active) | 
CC1(C)O[C@@H]2C[C@H]3[C@@H]4C[C@H](F)C5=CC(=O)C=C[C@]5(C)[C@H]4[C@@H](O)C[C@]3(C)[C@]2(C(=O)CO)O1 | inactive | 
Cc1ccc(F)c(NC(=O)Nc2ccc(-c3cccc4[nH]nc(N)c34)cc2)c1 | 18.6 µM (active) | 
CC(C)(O)[C@H]1CC[C@@](C)([C@H]2[C@@H](O)C[C@@]3(C)[C@@H]4C[C@H](O[C@@H]5O[C@H](CO)[C@@H](O)[C@H](O)[C@H]5O)[C@H]5C(C)(C)[C@@H](O[C@@H]6OC[C@@H](O)[C@H](O)[C@H]6O)CC[C@@]56C[C@@]46CC[C@]23C)O1 | inactive | 
COc1cc(C(=O)NC(N)=Nc2ccc(C)c(NC(=O)c3ccc(-c4ccccc4)cc3)c2)cc(OC)c1OC | 18.6 µM (active) | 
COc1ccc(-c2nc(N3CCOCC3)c3sc(CN(C)c4ncc(C(=O)NO)cn4)cc3n2)cn1 | 0.0332 µM (active) | 
CC(=O)CC(c1ccccc1)c1c(O)c2ccccc2oc1=O (stereo not given) | inactive | 
CCC(=O)N1CCOc2c(cc(-c3cc(OC)cc(OC)c3)cc2C(=O)N[C@H]2CCCN(C)C2)C1 | 16.6 µM (active) | 
COc1ccccc1-c1cccc(-c2c(O)c3cc(C#N)c(Cl)cc3[nH]c2=O)c1 | inactive | 
CC1(C)O[C@@H]2C[C@H]3[C@@H]4CCC5=CC(=O)C=C[C@]5(C)[C@H]4[C@@H](O)C[C@]3(C)[C@]2(C(=O)CO)O1 | inactive | 
CC(=O)N1c2ccc(-c3ccc(C(=O)O)cc3)cc2[C@H](Nc2ccc(Cl)cc2)C[C@@H]1C | 0.0661 µM (active) | 
CC(=O)N[C@H]1[C@H](O[C@@H]2c3ccc(c(Cl)c3)Oc3cc4cc(c3O[C@@H]3O[C@H](CO)[C@@H](O)[C@H](O)[C@H]3NC(=O)CCCCCCCC(C)C)Oc3ccc(cc3Cl)C[C@H]3NC(=O)[C@H](N)c5ccc(O)c(c5)Oc5cc(O)cc(c5)[C@H](NC3=O)C(=O)N[C@H]4C(=O)N[C@H]3C(=O)N[C@@H]2C(=O)N[C@@H](C(=O)O)c2cc(O)cc(O[C@H]4O[C@H](CO)[C@@H](O)[C@H](O)[C@@H]4O)c2-c2cc3ccc2O)O[C@H](CO)[C@@H](O)[C@@H]1O | inactive | 
CC(C)(NS(=O)(=O)c1ccc2c(Cl)cnc(N=C(N)N)c2c1)C(=O)O | inactive | 
CC(C)n1ncnc1-c1cn2c(n1)-c1ccc(O[C@@H](C)C(N)=O)cc1OCC2 | 2.35 µM (active) | 
N#C/C(=C(/N)Sc1ccc(N)cc1)c1ccccc1C(F)(F)F | 7.42 µM (active) | 
Cc1c(-c2cnccn2)ssc1=S | 2.95 µM (active) | 
Cc1c(-c2c(-c3ccc(F)o3)sc3ncnc(O[C@@H](Cc4ccccc4OCc4ccnn4CC(F)(F)F)C(=O)O)c23)ccc(OCCN2CCN(C)CC2)c1Cl | 0.296 µM (active) | 

SMILES | Potency | viability (% of control)
CC1(C)SCCN(S(=O)(=O)c2ccc(OCC#CCO)cc2)[C@H]1C(=O)NO | inactive | 
CN(C)CCOc1ccc(-c2nc(-c3ccc4c(c3)CC/C4=N\O)c(-c3ccncc3)[nH]2)cc1 | 5.9 µM (active) | 
CC(c1cc2ccccc2s1)N(O)C(N)=O (stereo not given) | inactive | 
Fc1cccc(-n2cnc3c(NCc4nc5c(F)c(F)ccc5[nH]4)nc(N4CCOCC4)nc32)c1 | 0.742 µM (active) | 
C=CCNC1=C2C[C@@H](C)C[C@H](OC)[C@H](O)[C@@H](C)/C=C(\C)[C@H](OC(N)=O)[C@@H](OC)/C=C\C=C(/C)C(=O)NC(=CC1=O)C2=O | 10.5 µM (active) | 
O=C(/C=C/c1ccc(/C=C/C(=O)Nc2ccc(C3=NCCN3)cc2)cc1)Nc1ccc(C2=NCCN2)cc1 |  | 117% [at 5.12 µM]
C[C@H]1C[C@H]2[C@@H]3CCC4=CC(=O)C=C[C@]4(C)[C@H]3C(=O)C[C@]2(C)[C@@]1(O)C(=O)CO | inactive | 
CC(C)c1c(-c2ccccc2)nc2c(C#N)c[nH]n2c1=O | inactive | 
CCN(CC)CCNc1ccc(C)c2sc3ccccc3c(=O)c12 | 14.8 µM (active) | 
CCN1CCN(Cc2ccc(NC(=O)c3ccc(C)c(/C=C/c4cnc5[nH]ccc5c4OC)c3)cc2C(F)(F)F)CC1 | 5.25 µM (active) | 
CN(C)c1ccc(-c2nc3ncc(Cl)c(N4CCN(CC(=O)Nc5nccs5)CC4)c3[nH]2)cc1 | 1.62 µM (active) | 
C[C@@H](OC[C@@]1(c2ccccc2)CC[C@]2(CCC(=O)N2)CN1)c1cc(C(F)(F)F)cc(C(F)(F)F)c1 | 18.6 µM (active) | 
C[C@@]12O[C@@H](C[C@]1(O)CO)n1c3ccccc3c3c4c(c5c6ccccc6n2c5c31)CNC4=O | 0.417 µM (active) | 
NC(=O)c1ccc2nc(-c3ccc(C4(N)CCC4)cc3)c(-c3ccccc3)n2n1 | 13.2 µM (active) | 
CC1=NN(c2ccc(C(=O)O)cc2)C(=O)/C1=C/c1ccc(-c2cc(C)c(C)cc2[N+](=O)[O-])o1 | 0.235 µM (active) | 
NC(=O)/C(=C/n1cnc(-c2cc(C(F)(F)F)cc(C(F)(F)F)c2)n1)c1cncnc1 | 0.742 µM (active) | 
CCc1ccc2nc(Nc3cc(Cc4ccccc4)nc(NC4CCC(O)CC4)n3)sc2c1 (stereo not given) | 18.6 µM (active) | 
CCC[C@H](NC(=O)[C@@H]1[C@H]2CCC[C@H]2CN1C(=O)[C@@H](NC(=O)[C@@H](NC(=O)c1cnccn1)C1CCCCC1)C(C)(C)C)C(=O)C(=O)NC1CC1 | inactive | 
COc1cc(NS(C)(=O)=O)ccc1Nc1c2ccccc2nc2ccccc12 | 0.372 µM (active) | 
Cc1ccc(S(=O)(=O)Nc2cc(C(F)(F)F)ccc2C(=O)Nc2nc(-c3ccccc3)cs2)cc1 | 7.42 µM (active) | 
